For assay [1], the target named is T1, Ephrin type-B receptor 2 (Homo sapiens) (UniProt P29323).
T1 sequence (whole entry): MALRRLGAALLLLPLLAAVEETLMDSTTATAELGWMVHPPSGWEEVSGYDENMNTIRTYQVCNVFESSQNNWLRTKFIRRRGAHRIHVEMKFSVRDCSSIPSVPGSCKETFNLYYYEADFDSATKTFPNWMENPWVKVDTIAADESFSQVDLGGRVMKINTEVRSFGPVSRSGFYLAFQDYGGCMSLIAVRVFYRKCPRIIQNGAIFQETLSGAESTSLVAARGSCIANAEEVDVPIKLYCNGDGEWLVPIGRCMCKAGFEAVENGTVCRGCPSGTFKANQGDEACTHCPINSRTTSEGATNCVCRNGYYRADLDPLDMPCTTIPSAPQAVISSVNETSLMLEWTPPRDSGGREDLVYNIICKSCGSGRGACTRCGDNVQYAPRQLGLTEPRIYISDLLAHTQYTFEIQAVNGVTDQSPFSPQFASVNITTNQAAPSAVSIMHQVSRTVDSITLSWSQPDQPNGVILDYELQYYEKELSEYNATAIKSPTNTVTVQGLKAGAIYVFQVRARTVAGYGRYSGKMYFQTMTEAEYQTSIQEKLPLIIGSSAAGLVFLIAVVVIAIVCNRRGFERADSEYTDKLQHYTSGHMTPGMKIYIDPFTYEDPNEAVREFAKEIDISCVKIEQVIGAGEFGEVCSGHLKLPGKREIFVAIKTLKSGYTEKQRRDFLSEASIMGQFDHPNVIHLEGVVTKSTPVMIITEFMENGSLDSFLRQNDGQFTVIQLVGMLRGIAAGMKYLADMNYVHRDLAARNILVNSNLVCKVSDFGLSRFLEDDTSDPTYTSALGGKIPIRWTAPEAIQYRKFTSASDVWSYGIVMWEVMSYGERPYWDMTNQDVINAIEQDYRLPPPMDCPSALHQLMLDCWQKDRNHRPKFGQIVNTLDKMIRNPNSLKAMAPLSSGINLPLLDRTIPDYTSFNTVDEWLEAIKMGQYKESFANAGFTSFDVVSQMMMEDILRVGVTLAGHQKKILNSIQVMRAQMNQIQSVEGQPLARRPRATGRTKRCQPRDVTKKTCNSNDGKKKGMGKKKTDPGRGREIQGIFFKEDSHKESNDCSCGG
The conditions noted are these: at 1 µM.

Assay [2] addresses T2, Ephrin type-B receptor 3 (Homo sapiens) (UniProt P54753).
T2 sequence (whole entry): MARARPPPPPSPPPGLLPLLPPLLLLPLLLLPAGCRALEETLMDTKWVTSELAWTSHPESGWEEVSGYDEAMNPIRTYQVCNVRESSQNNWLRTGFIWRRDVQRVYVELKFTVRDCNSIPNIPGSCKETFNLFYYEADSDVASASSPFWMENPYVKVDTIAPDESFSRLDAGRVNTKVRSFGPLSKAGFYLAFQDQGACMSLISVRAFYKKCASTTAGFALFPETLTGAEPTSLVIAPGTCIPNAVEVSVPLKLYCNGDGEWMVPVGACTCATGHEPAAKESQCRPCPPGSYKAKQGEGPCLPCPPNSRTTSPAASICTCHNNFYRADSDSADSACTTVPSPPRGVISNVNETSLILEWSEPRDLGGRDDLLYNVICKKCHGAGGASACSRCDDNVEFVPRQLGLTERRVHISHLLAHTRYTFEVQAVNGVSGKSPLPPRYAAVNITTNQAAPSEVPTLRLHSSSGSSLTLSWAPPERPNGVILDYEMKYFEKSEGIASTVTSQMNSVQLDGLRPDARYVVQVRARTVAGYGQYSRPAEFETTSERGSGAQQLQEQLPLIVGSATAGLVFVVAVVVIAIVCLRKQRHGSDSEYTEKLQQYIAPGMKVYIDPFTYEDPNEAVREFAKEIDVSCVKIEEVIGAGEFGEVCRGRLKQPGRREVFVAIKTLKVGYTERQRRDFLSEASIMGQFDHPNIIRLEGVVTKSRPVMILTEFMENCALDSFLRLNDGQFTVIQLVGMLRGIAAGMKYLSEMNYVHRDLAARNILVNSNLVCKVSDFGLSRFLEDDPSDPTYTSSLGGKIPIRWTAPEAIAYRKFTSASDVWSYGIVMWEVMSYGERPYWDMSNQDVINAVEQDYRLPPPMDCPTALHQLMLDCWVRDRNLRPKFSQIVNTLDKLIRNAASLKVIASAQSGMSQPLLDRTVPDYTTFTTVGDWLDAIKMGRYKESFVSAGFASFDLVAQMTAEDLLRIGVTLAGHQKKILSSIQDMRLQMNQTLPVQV
The following applies: at 0.1 µM.

The target of assay [3] is T2, Ephrin type-B receptor 3 (Homo sapiens). The conditions noted are these: at 1 µM.
For assay [4], the target named is T3, Ephrin type-B receptor 4 (Homo sapiens) (UniProt P54760).
T3 sequence (whole entry): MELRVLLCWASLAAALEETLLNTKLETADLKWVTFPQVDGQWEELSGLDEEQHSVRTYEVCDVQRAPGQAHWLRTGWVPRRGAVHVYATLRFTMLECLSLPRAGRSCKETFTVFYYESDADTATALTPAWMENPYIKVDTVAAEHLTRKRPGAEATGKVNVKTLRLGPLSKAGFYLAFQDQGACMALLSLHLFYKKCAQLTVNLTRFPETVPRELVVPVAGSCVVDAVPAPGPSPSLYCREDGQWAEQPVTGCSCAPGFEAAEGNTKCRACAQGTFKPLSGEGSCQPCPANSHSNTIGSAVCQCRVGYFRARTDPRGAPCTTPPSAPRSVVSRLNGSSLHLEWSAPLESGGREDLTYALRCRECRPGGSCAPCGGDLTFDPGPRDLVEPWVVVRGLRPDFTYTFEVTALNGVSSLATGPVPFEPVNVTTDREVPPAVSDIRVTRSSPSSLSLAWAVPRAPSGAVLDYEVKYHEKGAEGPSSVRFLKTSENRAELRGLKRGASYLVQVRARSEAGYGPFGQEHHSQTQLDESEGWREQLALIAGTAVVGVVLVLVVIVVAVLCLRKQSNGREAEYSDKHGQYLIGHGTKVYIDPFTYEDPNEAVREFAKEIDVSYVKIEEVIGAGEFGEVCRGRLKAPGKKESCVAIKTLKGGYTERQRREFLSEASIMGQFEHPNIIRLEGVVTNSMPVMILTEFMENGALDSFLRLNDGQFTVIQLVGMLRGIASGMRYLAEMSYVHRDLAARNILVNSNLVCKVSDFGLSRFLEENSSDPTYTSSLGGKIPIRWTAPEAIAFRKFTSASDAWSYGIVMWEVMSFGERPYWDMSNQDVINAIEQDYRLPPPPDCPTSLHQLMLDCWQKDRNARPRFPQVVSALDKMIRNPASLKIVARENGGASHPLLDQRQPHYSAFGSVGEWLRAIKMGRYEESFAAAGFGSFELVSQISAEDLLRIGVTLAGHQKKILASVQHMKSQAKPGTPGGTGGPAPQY
The following applies: at 0.1 µM.

Assay [5] concerns the target T3, Ephrin type-B receptor 4 (Homo sapiens). The conditions noted are these: at 1 µM.
The target in assay [6] is Receptor tyrosine-protein kinase erbB-2 (Homo sapiens) (UniProt P04626). The conditions noted are these: at 0.1 µM.
Chain of Receptor tyrosine-protein kinase erbB-2 (Homo sapiens) (P04626 whole entry): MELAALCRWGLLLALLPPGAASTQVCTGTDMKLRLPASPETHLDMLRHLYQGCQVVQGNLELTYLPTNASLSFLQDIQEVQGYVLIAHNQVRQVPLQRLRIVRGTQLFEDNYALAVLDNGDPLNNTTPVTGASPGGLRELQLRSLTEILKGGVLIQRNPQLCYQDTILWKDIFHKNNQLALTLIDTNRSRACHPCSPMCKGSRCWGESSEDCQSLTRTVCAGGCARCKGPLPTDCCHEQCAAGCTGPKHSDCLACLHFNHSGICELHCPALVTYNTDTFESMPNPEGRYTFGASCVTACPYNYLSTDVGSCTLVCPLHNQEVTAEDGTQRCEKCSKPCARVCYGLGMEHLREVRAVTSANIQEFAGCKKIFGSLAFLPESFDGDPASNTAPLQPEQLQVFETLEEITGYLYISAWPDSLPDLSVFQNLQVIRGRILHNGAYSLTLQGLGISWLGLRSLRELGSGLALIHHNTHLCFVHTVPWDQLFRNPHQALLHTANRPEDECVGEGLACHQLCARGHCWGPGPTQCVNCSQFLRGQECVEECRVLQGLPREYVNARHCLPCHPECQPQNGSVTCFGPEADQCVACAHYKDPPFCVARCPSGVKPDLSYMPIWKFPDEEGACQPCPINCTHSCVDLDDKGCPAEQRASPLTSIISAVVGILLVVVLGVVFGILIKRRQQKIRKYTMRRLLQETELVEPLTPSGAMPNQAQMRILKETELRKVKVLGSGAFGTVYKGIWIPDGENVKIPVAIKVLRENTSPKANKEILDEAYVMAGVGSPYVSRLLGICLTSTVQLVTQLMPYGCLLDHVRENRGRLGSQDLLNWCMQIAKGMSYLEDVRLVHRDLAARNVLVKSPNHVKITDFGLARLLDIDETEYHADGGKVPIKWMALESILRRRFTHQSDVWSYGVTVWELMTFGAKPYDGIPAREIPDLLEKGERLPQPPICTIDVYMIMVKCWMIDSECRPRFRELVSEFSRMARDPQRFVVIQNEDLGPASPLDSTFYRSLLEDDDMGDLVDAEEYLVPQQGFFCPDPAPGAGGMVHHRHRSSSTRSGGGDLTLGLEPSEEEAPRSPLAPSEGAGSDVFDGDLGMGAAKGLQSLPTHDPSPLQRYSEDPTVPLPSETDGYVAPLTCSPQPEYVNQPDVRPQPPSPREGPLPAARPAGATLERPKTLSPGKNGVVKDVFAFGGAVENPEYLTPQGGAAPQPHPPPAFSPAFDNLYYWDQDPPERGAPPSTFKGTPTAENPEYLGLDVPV
Assay [7] has the same target. The following applies: at 1 µM.
Assay [8] concerns the target Receptor tyrosine-protein kinase erbB-4 (Homo sapiens) (UniProt Q15303). The following applies: at 0.1 µM.
The target is the same in assay [9]. The conditions noted are these: at 1 µM.
Assay [10] deals with Tyrosine-protein kinase Fer (Homo sapiens) (UniProt P16591). The following applies: at 0.1 µM.
Chain of Tyrosine-protein kinase Fer (Homo sapiens) (P16591 whole entry, looked up): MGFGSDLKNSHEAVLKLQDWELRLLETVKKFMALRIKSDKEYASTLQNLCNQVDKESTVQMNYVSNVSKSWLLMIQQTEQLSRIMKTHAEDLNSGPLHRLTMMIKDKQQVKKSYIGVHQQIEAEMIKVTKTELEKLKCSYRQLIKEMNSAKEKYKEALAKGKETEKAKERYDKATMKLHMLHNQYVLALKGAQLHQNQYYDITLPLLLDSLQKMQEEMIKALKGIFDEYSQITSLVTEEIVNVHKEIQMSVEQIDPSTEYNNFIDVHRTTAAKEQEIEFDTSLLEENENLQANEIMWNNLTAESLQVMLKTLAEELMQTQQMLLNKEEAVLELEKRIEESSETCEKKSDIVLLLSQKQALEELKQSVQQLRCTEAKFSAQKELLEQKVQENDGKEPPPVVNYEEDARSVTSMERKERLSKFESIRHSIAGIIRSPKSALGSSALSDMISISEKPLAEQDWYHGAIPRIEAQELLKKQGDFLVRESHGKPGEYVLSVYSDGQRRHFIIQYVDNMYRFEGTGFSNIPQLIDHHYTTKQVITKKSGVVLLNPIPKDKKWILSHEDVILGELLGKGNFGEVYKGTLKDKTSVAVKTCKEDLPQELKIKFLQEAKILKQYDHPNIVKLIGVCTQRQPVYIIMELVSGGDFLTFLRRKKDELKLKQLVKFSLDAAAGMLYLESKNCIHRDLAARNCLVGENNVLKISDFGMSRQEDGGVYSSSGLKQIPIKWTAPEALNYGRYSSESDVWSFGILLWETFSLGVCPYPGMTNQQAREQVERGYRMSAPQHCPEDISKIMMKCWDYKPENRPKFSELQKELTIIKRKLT
For assay [11] the target is unchanged. The conditions noted are these: at 1 µM.
Assay [12] deals with Tyrosine-protein kinase Fes/Fps (Homo sapiens) (UniProt P07332). The conditions noted are these: at 0.1 µM.
The target is the same in assay [13]. The conditions noted are these: at 1 µM.
The target of assay [14] is Fibroblast growth factor receptor 1 (Homo sapiens) (UniProt P11362). The conditions noted are these: at 0.1 µM.
Chain of Fibroblast growth factor receptor 1 (Homo sapiens) (P11362 22-822 limits assumed): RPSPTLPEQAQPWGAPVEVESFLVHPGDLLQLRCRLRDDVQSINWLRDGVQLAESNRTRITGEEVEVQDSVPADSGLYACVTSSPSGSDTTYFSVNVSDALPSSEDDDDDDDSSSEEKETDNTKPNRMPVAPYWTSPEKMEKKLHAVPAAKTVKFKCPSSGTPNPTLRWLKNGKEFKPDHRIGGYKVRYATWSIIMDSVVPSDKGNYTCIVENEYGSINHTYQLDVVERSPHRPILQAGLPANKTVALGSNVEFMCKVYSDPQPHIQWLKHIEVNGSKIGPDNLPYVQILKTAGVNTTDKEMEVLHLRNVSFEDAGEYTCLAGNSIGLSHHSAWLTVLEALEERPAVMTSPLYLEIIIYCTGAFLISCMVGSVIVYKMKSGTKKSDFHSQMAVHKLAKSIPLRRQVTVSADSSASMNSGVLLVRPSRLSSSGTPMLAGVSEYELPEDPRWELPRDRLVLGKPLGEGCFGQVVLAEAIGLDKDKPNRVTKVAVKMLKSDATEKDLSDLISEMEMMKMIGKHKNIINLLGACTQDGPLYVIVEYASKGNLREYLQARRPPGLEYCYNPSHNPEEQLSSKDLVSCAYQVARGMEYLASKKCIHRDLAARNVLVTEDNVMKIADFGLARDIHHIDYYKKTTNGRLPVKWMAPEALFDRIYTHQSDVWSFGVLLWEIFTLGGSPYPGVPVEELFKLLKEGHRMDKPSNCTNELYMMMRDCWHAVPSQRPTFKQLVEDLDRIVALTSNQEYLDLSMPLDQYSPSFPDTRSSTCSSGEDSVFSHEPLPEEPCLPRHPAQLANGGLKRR
For assay [15] the target is unchanged. The conditions noted are these: at 1 µM.
Assay [16] has as its target Fibroblast growth factor receptor 2 (Homo sapiens) (UniProt P21802). The conditions noted are these: at 0.1 µM.
The target is the same in assay [17]. The following applies: at 1 µM.
Assay [18] addresses Fibroblast growth factor receptor 3 (Homo sapiens) (UniProt P22607). The following applies: at 0.1 µM.
For assay [19] the target is unchanged. The following applies: at 1 µM.
Assay [20] concerns the target Fibroblast growth factor receptor 4 (Homo sapiens) (UniProt P22455). The conditions noted are these: at 0.1 µM.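 Further: values are mean percent inhibition of FGFR4.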

The structures appear in SMILES notation.

Chain of Receptor tyrosine-protein kinase erbB-4 (Homo sapiens) (Q15303 whole entry): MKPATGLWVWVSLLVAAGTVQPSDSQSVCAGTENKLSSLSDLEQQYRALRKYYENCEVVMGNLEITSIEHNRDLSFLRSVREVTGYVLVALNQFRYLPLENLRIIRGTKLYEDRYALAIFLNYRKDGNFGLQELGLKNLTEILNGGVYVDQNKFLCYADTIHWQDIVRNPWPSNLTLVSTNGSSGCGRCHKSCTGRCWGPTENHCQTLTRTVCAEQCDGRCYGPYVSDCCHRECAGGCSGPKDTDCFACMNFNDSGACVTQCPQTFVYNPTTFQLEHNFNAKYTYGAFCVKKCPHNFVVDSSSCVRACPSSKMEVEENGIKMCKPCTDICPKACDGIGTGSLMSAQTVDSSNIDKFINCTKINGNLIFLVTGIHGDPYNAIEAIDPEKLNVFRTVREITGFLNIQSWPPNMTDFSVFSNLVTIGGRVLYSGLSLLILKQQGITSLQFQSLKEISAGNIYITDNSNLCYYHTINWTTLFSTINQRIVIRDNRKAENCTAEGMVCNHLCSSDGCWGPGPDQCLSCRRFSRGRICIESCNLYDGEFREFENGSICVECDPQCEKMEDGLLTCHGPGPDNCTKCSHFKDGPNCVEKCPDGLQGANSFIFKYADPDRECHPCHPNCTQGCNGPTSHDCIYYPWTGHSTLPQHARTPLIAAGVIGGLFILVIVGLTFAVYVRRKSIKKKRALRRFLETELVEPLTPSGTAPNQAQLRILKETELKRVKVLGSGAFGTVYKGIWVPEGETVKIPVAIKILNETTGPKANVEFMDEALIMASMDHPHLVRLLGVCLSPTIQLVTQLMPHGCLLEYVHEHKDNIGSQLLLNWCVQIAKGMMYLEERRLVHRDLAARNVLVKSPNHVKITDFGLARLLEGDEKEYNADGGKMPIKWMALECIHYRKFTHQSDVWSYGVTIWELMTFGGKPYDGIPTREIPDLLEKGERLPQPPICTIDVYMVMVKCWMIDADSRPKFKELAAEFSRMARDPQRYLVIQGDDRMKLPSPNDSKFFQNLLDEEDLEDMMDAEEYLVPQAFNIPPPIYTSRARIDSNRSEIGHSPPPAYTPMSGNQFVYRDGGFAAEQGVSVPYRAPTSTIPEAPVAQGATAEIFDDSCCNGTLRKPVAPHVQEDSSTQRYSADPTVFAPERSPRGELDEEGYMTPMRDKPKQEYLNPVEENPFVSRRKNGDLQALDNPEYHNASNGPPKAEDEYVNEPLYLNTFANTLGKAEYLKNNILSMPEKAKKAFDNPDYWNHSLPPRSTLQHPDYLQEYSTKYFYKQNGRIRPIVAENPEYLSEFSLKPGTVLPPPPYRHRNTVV
Chain of Fibroblast growth factor receptor 4 (Homo sapiens) (P22455 22-802 limits assumed): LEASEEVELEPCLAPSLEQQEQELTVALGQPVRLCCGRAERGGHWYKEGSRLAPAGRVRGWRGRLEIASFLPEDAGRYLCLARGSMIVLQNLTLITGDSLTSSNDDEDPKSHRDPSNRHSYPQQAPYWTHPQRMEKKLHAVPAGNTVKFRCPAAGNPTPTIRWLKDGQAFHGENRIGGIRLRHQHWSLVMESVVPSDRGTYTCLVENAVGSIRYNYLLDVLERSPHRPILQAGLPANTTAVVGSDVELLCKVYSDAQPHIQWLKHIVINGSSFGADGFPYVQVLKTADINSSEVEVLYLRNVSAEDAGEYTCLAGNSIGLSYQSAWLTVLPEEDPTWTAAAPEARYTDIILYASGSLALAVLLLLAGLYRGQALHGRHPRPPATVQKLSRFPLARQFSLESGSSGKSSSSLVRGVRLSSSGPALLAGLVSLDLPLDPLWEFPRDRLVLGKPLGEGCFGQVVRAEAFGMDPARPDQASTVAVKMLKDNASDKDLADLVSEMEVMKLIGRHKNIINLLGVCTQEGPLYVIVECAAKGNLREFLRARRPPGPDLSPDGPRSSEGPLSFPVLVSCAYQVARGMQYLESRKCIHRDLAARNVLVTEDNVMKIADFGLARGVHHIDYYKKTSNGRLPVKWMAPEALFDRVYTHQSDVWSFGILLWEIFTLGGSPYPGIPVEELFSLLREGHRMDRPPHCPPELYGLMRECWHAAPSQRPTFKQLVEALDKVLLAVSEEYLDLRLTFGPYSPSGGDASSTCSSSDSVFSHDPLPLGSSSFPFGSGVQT

Usually inhibition stands for the drop in the measured response relative to a control, in per cent. For the molecule `CN1CCC(n2cnc(-c3ccc(F)cc3)c2-c2ccnc(N)n2)CC1`, the inhibition was 11.7% in [1]; 4.01% in [2]; 1.1% in assay [3]; 1.15% in [4]; 2.9% in assay [5]; 1.81% in [6]. Moreover, the inhibition in assay [7] turned out to be 3.61%; in [8] it was 8.28%; in assay [9], 18.6%; in assay [10] it was 1.42%; in [11], 8.24%; in assay [12] it was 2.63%. Also, the inhibition is 2.33% in [13]; -0.33% in [14]; -2.26% in assay [15]; 1.68% in assay [16]; 4.49% in [17]; 3.51% in assay [18]. For the same molecule, the results for the inhibition in [19] and in assay [20] were 4.31% and 1.4%, respectively.
Take `NC(=O)c1sc(-n2cnc3ccc(C(F)(F)F)cc32)cc1OCc1ccccc1Br`: the inhibition in [1] was 7.8%; in assay [2] it was 7.23%; in [3], 4.9%; in [4], -1.54%; in assay [5] it was 0.48%; in assay [6], 1.83%. For the same molecule, the inhibition was 1.49% in [7]; 6.27% in assay [8]; 10.9% in assay [9]; 2.63% in assay [10]; 2.2% in [11]; 1.79% in [12]. Moreover, the inhibition amounted to 2.43% in [13]; 4.99% in assay [14]; 5.11% in assay [15]; 4.53% in [16]; 4.28% in [17]; 5.08% in assay [18]. Moreover, the inhibition was determined as 3.54% in [19] and 4.08% in [20].
Regarding `Nc1nc(-c2ccc(F)cc2)c(-c2ccc3ncccc3n2)s1`, the inhibition in [1] stood at 15.2%; in assay [2], 5.51%; in assay [3] it was 5.14%; in [4] it was 1.8%; in [5] it was 5.58%; in [6] it was 4.65%. Moreover, the inhibition is 6.61% in assay [7]; 16.8% in assay [8]; 48.5% in assay [9]; 2.2% in assay [10]; 11.1% in assay [11]; 3.07% in assay [12]. The inhibition in [13] was 4.26%; in assay [14], 4.21%; in assay [15], 4.14%; in assay [16], 4.62%; in assay [17], 11.8%; in [18], 8.15%. The inhibition in [19] amounted to 11.4%; in assay [20], 1.96%.
On to `CCc1nn2ncccc2c1-c1ccnc(NC2CC2)n1`, for which the inhibition stood at 5.11% in [1]; 2.18% in assay [2]; 3.88% in assay [3]; 1.21% in assay [4]; 3.43% in assay [5]; 3.58% in assay [6]. Also, the inhibition in [7] was 5.82%; in [8] it was 3.42%; in [9] it was 8.22%; in [10], 0.5%; in assay [11], 4.48%; in [12] it was 1.57%. Moreover, the inhibition in assay [13] stood at 2.04%; in [14] it was 1.58%; in [15], 7.38%; in assay [16], 8.21%; in [17], 10.7%; in assay [18], 6.71%. The inhibition came to 11% in assay [19] and 4.64% in assay [20].

The values are drawn from ChEMBL document CHEMBL1961873, “Compounds: GSK PKIS; Assays: Nanosyn kinase panel” (2012).
